Experimental data: PubChem BioAssay (Tox21)
Several values for one entry are separate records, joined by “and”; a condition that tells them apart may be missing. Equal entries are not always repeated. Records with an inconclusive call do not appear. Values without a mark were called inactive. Activity calls are given as the source filed them. Calls follow the shape of the full dose curve.

target: Acetylcholinesterase (Homo sapiens) (UniProt P22303); assay: Acetylcholinesterase (AChE) small molecule antagonists: fluorescence cell-based qHTS assay (AID 1347398); conditions: SH-SY5Y cells; Potency: AChE activity; series mostly up to 115 µM; activity change, negative = inhibition: at the top concentration; also: nearly all actives have a fitted effect of over 50% in size
Sequence (P22303 whole entry, looked up): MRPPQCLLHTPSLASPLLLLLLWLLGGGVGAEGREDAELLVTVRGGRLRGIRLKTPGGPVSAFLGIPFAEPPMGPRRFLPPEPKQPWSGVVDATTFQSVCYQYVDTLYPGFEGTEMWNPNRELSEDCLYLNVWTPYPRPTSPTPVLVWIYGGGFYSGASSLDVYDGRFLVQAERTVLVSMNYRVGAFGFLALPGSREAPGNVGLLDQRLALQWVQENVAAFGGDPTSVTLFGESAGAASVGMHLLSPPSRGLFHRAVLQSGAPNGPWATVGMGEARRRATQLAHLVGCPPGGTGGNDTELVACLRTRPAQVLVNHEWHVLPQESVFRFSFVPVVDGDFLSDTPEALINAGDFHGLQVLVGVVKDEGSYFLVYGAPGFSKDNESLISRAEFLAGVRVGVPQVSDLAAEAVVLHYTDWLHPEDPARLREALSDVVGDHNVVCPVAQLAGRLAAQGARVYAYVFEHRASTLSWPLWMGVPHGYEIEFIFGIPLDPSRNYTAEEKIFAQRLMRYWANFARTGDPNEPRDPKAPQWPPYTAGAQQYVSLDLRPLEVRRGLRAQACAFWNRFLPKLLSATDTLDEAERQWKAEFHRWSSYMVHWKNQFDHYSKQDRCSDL
Text: National Center for Advancing Translational Sciences [NCATS]
Division of Preclinical Innovation [DPI]
U.S. Environmental Protection Agency [EPA]
National Institutes of Environmental Health Sciences [NIEHS]
National Toxicology Program [NTP]
U.S. Food and Drug Administration [FDA]
Acetylcholinesterase (AChE) is the primary cholinesterase in the body that hydrolyzes a key neurotransmitter, acetylcholine. Inhibition of AChE activity can lead to neurotoxicity. Known inhibitors of AChE include organophosphorous pesticides (OP), chemical warfare agents, drugs, and various phytochemicals.
A homogenous cell-based assay using Amplitetrade mark Fluorimetric Acetylcholinesterase Assay Kit *Green Fluorescence* (AAT Bioquest, Sunnyvale, CA) was used to evaluate the chemicals in the Tox21 10K library that inhibit AChE activity. The assay uses Thiolite Green to quantify the thiocholine produced from the hydrolysis of acetylthiocholine by AChE from the SH-SY5Y cells. AChE can hydrolyze acetylthiocholine to create thiocholine. Thiolite Green is fluorescent when reacting with thiocholine. It has spectral properties similar to those of fluorescein. The fluorescence intensity of Thiolite Green is used to measure AChE activity. Its signal can be easily read by a fluorescence microplate reader at Ex/Em = 490/520 nm.
Tox21 Assay Protocol Summary:
For cell-based AChE assay, 2,000 SH-SY5Y cells in 4 uL/well were dispensed into black, clear-bottom 1536-well plates using a Multidrop Combi (Thermo Scientific) dispenser. The assay plates were incubated overnight at 37 C to allow cells to attach to the wells, followed by the transfer of 23 nL compound or DMSO (vehicle control) by a Pintool station (Wako Automation, CA). The plates were incubated for 30 min at 37 C and 5% CO2, followed by the addition of 4 uL of detection cocktail solution (ThioliteGreen, acetylthiocholine) into each well using Flying Reagent Dispenser (Beckman Coulter, CA) and then following 40 min incubation at room temperature. Fluorescent intensity (Ex/Em = 490/520 nm) was measured using an Envision plate reader (PerkinElmer, MA).
% is scaled to controls: 0 for no effect and ±100 for the full control effect; potency is read from the fitted curve at half-maximal effect.

**Q.** For O=S1OCC2C(CO1)C1(Cl)C(Cl)=C(Cl)C2(Cl)C1(Cl)Cl (stereo not given), which Potency is on record?
**A.** inactive

**Q.** CCC(C)Nc1c([N+](=O)[O-])cc(C(C)(C)C)cc1[N+](=O)[O-] (stereo not given) was tested. Which “activity change, negative = inhibition” value did it give?
**A.** 6.58%

**Q.** For CNC(C)(C)Cc1ccccc1, which “activity change, negative = inhibition” value is on record?
**A.** 3.78% [at 53.7 µM]

**Q.** With Cc1cc2c3c(c1)C(c1ccccc1)=N[C@@H](NC(=O)c1ccncc1)C(=O)N3CC2 as the compound, how does the “activity change, negative = inhibition” value read?
**A.** -8.68%

**Q.** For CC(C)=CCN1CC[C@@]2(C)c3cc(O)ccc3C[C@@H]1[C@@H]2C, which Potency is on record?
**A.** 44.1 µM (active)

**Q.** For Oc1cc(Cl)c(Cl)c(Cl)c1Cl, which “activity change, negative = inhibition” value is on record?
**A.** -20.1%

**Q.** With Cc1ccc(C)c2ccccc12 as the compound, how does the “activity change, negative = inhibition” value read?
**A.** -4.54%

**Q.** With FC(F)C(F)(F)OCC(Cn1cncn1)c1ccc(Cl)cc1Cl (stereo not given) as the compound, how does the “activity change, negative = inhibition” value read?
**A.** -1.13%

**Q.** How did the “activity change, negative = inhibition” value turn out when CNN was run?
**A.** -21%

**Q.** How did the “activity change, negative = inhibition” value turn out when CO/N=C(/C1=NOCCO1)c1ccccc1Oc1ncnc(Oc2ccccc2Cl)c1F was run?
**A.** 8.98%

**Q.** O=c1[nH]c2cc(Cl)ccc2n1C1CCNCC1 was tested. Which “activity change, negative = inhibition” value did it give?
**A.** -7.5% [at 53.7 µM]

**Q.** Which “activity change, negative = inhibition” value does the source give for C=CCBr here?
**A.** 3.79%

**Q.** For CN1CCc2cc(Cl)c(O)cc2[C@H]2c3ccccc3CC[C@@H]21, which Potency is on record?
**A.** 21.9 µM (active)

**Q.** For CC(Cc1ccc2c(c1)OCO2)NO (stereo not given), which “activity change, negative = inhibition” value is on record?
**A.** -6.18%

**Q.** With CC(O)C(=O)[O][Hg][c]1ccccc1 (stereo not given) as the compound, how does the Potency read?
**A.** 79.6 µM (active)

**Q.** For CCCCCCC[CH2][Sn]([Cl])([Cl])[CH2]CCCCCCC, which “activity change, negative = inhibition” value is on record?
**A.** -8.13%

**Q.** Which “activity change, negative = inhibition” value does the source give for COc1c2c(cc3c1OCO3)CCN(C)C2 here?
**A.** -13.9% [at 53.7 µM]

**Q.** Which Potency does the source give for CNC(=O)/C=C(\C)OP(=O)(OC)OC here?
**A.** 31.7 µM (active)

**Q.** For C[N+]1(C)[C@@H]2CC[C@H]1CC(OC(=O)C(CO)c1ccccc1)C2 (stereo not given in full), which “activity change, negative = inhibition” value is on record?
**A.** 36.6% [at 53.7 µM]

**Q.** Which “activity change, negative = inhibition” value does the source give for CCC[CH2][Sn]([CH2]CCC)([O]C(C)=O)[O]C(C)=O here?
**A.** -0.0948%

**Q.** With Clc1ccc(C(c2ccc(Cl)cc2)C(Cl)Cl)cc1 as the compound, how does the Potency read?
**A.** inactive

**Q.** Which Potency does the source give for CN(C)C(=S)SSC(=S)N(C)C here?
**A.** 35.1 µM (active) and 39.9 µM (active) and 21.9 µM (active)

**Q.** With CCN(CC)CCN1C(=O)CN=C(c2ccccc2F)c2cc(Cl)ccc21 as the compound, how does the “activity change, negative = inhibition” value read?
**A.** -3.96% [at 53.7 µM]

**Q.** CCOC(=O)Cc1ccccc1 was tested. Which “activity change, negative = inhibition” value did it give?
**A.** 0.432%

**Q.** Which activity change, negative = inhibition does the source give for CCC[CH2][Sn]([CH2]CCC)([CH2]CCC)[O][Sn]([CH2]CCC)([CH2]CCC)[CH2]CCC here?
**A.** 2.81% [at 10.5 µM]

**Q.** Which “activity change, negative = inhibition” value does the source give for CCC[CH2][Sn]([CH2]CCC)([CH2]CCC)[CH2]CCC here?
**A.** 8.21%

**Q.** N#CC(C#N)=NNc1cccc(Cl)c1 was tested. Which “activity change, negative = inhibition” value did it give?
**A.** -2.08%

**Q.** For C=CC(=C)C, which “activity change, negative = inhibition” value is on record?
**A.** 1.09%

**Q.** How did the “activity change, negative = inhibition” value turn out when C=CC(=O)[O][Sn]([CH2]CCC)([CH2]CCC)[CH2]CCC was run?
**A.** 7.97%

**Q.** With CCOC(=O)CCN(SN(C)C(=O)Oc1cccc2c1OC(C)(C)C2)C(C)C as the compound, how does the Potency read?
**A.** 0.1 µM (active)

**Q.** How did the “activity change, negative = inhibition” value turn out when S=C=Nc1ccccc1 was run?
**A.** 4.54%

**Q.** For ClCBr, which “activity change, negative = inhibition” value is on record?
**A.** 7.03%

**Q.** With CCN(CC)Cc1nccn1-c1ccc([N+](=O)[O-])cc1C(=O)c1ccccc1Cl as the compound, how does the “activity change, negative = inhibition” value read?
**A.** -9.91% [at 53.7 µM]

**Q.** For COc1cnc(OC)n2nc(NS(=O)(=O)c3c(OCC(F)F)cccc3C(F)(F)F)nc12, which “activity change, negative = inhibition” value is on record?
**A.** 0.337%

**Q.** For CO/N=C(\C(=O)OC)c1ccccc1CO/N=C(\C)c1cccc(C(F)(F)F)c1, which “activity change, negative = inhibition” value is on record?
**A.** 3.31%

**Q.** CC[C@]1(O)CC[C@H]2[C@@H]3CCC4=CCCC[C@@H]4[C@H]3CC[C@@]21C was tested. Which “activity change, negative = inhibition” value did it give?
**A.** -3.66% [at 53.7 µM]

**Q.** For O.O.O.O=C([O-])[C@H]([O-])[C@@H]([O-])C(=O)[O-].O=C([O-])[C@H]([O-])[C@@H]([O-])C(=O)[O-].[K+].[K+].[Sb+3].[Sb+3], which “activity change, negative = inhibition” value is on record?
**A.** 2.01%

**Q.** CCOP(=O)(Sc1ccccc1)Sc1ccccc1 was tested. Which Potency did it give?
**A.** 0.894 µM (active)

**Q.** For COC(=O)/C=C(\C)OP(=O)(OC)OC, which Potency is on record?
**A.** 1 µM (active)

**Q.** For O=S1(=O)OCC2C(CO1)C1(Cl)C(Cl)=C(Cl)C2(Cl)C1(Cl)Cl (stereo not given), which “activity change, negative = inhibition” value is on record?
**A.** 9.5%
